By AC50 is commonly meant the midpoint of the concentration-response curve, whichever way the signal moves.

Results filed as inconclusive are left out. More than one record can exist for a structure, and the calls need not agree. Activity calls are given as the source filed them. How the source made its calls: active means hit-call score of the fitted dose curve at least 0.9, where 1 is the maximum; inconclusive means response in the unintended direction; inactive means score below 0.9.

Sequence of Nuclear receptor subfamily 4 group A member 2 (Homo sapiens) (P43354 whole entry, looked up): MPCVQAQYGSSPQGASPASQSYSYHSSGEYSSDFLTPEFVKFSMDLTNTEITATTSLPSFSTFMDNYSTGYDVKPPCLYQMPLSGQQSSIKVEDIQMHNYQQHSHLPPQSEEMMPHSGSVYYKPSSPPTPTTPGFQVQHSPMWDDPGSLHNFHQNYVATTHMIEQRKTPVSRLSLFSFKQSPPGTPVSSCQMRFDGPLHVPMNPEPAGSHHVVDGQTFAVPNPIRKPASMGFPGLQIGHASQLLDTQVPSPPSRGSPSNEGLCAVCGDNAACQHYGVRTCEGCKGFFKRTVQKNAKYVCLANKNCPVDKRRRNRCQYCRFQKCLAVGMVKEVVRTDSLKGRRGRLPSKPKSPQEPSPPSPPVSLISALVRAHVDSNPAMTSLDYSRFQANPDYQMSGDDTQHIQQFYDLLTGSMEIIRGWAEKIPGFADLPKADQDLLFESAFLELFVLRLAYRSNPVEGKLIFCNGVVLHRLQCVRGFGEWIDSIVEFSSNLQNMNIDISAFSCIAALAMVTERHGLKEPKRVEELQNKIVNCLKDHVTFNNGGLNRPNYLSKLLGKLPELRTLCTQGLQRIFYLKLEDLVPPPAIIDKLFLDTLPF
Sequence of Oxysterols receptor LXR-beta (Homo sapiens) (P55055 whole entry, looked up, the tested form may be a part): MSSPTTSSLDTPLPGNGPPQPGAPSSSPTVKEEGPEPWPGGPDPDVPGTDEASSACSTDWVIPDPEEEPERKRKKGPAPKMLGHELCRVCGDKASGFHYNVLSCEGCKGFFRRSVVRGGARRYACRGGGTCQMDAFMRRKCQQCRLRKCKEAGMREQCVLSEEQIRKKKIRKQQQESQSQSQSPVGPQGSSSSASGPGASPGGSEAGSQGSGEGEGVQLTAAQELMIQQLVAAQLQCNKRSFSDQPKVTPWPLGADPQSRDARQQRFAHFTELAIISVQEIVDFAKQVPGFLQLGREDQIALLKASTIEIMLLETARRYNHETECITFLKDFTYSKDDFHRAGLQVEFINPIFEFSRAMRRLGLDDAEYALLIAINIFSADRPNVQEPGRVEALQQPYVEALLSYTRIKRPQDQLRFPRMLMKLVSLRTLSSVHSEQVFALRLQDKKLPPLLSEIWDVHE

For one test, the target named is Oxysterols receptor LXR-beta (Homo sapiens) (UniProt P55055). The test can be described thus: ATG_LXRb_TRANS: Attagene TRANS-FACTORIAL HepG2 Assay for human Liver X Receptor beta (LXRb) (AID 2282981). The settings on record: HepG2 Attagene TRANS GAL4-LXRb reporter, mRNA. The gist of the method:
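Gain-of-signal mRNA reporter endpoint, DMSO as negative control. Transiently transfected HepG2 cells carrying the NR-Gal4 chimera and GAL4-UAS reporter units were treated 24 h; transcripts quantified by RT-PCR and capillary electrophoresis fluorescence.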
For the molecule `CC(C)(C)[C@@H](O)[C@@H](Cc1ccc(Cl)cc1)n1cncn1`, the molecule was called inactive.
Take `CC(=O)S[C@@H]1CC2=CC(=O)CC[C@]2(C)[C@H]2CC[C@@]3(C)[C@@H](CC[C@@]34CCC(=O)O4)[C@H]12`: the molecule was called inactive.
For the molecule `O=C(Nc1ccc([N+](=O)[O-])cc1Cl)c1cc(Cl)ccc1O`, the result was inactive.
For `COC(=O)c1ccccc1S(=O)(=O)NC(=O)Nc1nc(OC(F)F)cc(OC(F)F)n1`, the molecule was called inactive.
For `N[C@@H](Cc1cc(I)c(Oc2ccc(O)c(I)c2)c(I)c1)C(=O)O`, the molecule was classed as inactive.
In the case of `COCCO`, the call was inactive.

The target of a further test is Hepatocyte nuclear factor 4-alpha (Homo sapiens) (UniProt P41235). The test can be described thus: ATG_HNF4a_TRANS: Attagene TRANS-FACTORIAL HepG2 Assay for human Hepatocyte Nuclear Factor 4 alpha (HNF4a) (AID 2282982). Particulars: HepG2 HNF4a transactivation reporter, mRNA readout. Put shortly: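 Gain-of-signal mRNA induction, relative to DMSO vehicle, was read after 24 h compound treatment of HepG2 cells bearing transfected GAL4-UAS reporters. Detection used RT-PCR, 6-FAM primer extension and capillary electrophoresis.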
Sequence of Hepatocyte nuclear factor 4-alpha (Homo sapiens) (P41235 whole entry, looked up, the tested form may be a part): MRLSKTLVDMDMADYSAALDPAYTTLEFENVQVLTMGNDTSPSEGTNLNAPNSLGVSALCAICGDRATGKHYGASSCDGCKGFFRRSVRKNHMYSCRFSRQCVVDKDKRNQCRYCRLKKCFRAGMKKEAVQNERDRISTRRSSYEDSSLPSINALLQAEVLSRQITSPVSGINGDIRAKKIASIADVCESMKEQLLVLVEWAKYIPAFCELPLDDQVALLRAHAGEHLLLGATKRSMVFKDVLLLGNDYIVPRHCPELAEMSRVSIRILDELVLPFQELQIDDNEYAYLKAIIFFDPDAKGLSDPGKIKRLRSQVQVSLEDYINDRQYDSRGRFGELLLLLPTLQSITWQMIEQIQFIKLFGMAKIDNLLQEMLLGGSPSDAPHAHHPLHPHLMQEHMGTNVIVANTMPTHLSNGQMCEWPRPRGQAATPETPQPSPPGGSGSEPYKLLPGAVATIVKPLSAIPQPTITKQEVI
With `CCCCC(CC)CN1C(=O)C2C3C=CC(C3)C2C1=O` (configuration not stated), the outcome was inactive.
As to `c1ccc2[nH]c(-c3cscn3)nc2c1`, the outcome was inactive.
The same measure, in the same setting: with `COC(=O)c1ccc(I)cc1S(=O)(=O)NC(=O)Nc1nc(C)nc(OC)n1` the entry was “inactive”; with `CCCCCCC(C)OC(=O)COc1nc(F)c(Cl)c(N)c1Cl` (configuration not stated), “inactive”.
Same read-out and setting: under `O=C(O)c1ccccc1` stands “inactive”.
For the molecule `CC1(C)C(C=C(Cl)Cl)C1C(=O)OCc1cccc(Oc2ccccc2)c1` (configuration not stated), the call was inactive.
Still for that read-out and setting: under `CCCCOCCOCCOCc1cc2c(cc1CCC)OCO2` stands “inactive”; under `CCCCOC(=O)C(C)Oc1ccc(Oc2ccc(C(F)(F)F)cn2)cc1` (configuration not stated), “inactive”; under `O=C(O)C1(C(=O)Nc2ccc(Cl)cc2Cl)CC1`, “inactive”.
Consider `CCOC(=O)[C@H](C)Oc1ccc(Oc2nc3ccc(Cl)cc3o2)cc1`, for which the molecule was called inactive.
The same measure, in the same setting: with `C=CCOC(Cn1ccnc1)c1ccc(Cl)cc1Cl` (configuration not stated) the entry was “inactive”; with `S=C(S)NCCNC(=S)S.[Mn+2].[S-]C([S-])=NCCN=C([S-])[S-].[Zn+2]`, “inactive”.
With `CC(C)(C)[C@@H](O)[C@@H](Cc1ccc(Cl)cc1)n1cncn1`, the call was inactive.
As to `CC(=O)S[C@@H]1CC2=CC(=O)CC[C@]2(C)[C@H]2CC[C@@]3(C)[C@@H](CC[C@@]34CCC(=O)O4)[C@H]12`, the call was inactive.
As to `O=C(Nc1ccc([N+](=O)[O-])cc1Cl)c1cc(Cl)ccc1O`, the molecule was classed as inactive.
On to `COC(=O)c1ccccc1S(=O)(=O)NC(=O)Nc1nc(OC(F)F)cc(OC(F)F)n1`, for which the result was inactive.
Same read-out and setting: under `CCCCCOC(=O)COc1cc(N2C(=O)C3=C(CCCC3)C2=O)c(F)cc1Cl` stands “inactive”.
Take `N[C@@H](Cc1cc(I)c(Oc2ccc(O)c(I)c2)c(I)c1)C(=O)O`: the result was inactive.
Regarding `COCCO`, the call was inactive.

Test system in the next test: not listed separately
The test can be described thus: ATG_M_32_TRANS: Attagene TRANS-FACTORIAL HepG2 Assay for M32 Transcription Factor (Internal Marker) (AID 2282984).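 On outcome: transcript level of a background control reporter unit measured by RT-PCR and capillary electrophoresis.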 The settings on record: HepG2 Attagene TRANS M32 internal marker reporter. The gist of the method: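 Capillary electrophoresis of 6-FAM-labelled reporter fragments gives the signal; data fitted for gain over DMSO negative control. Source: HepG2 cells bearing transient multiple reporter transcription units, 24 h exposure.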
For `C#C[C@]1(O)CC[C@H]2[C@@H]3CCC4=CC(=O)CC[C@@H]4[C@H]3CC[C@@]21CC`, the outcome was inactive.
Regarding `CCCCC(CC)CN1C(=O)C2C3C=CC(C3)C2C1=O` (configuration not stated), the outcome was inactive.
Turning to `c1ccc2[nH]c(-c3cscn3)nc2c1`, the molecule was classed as inactive.
Consider `CCC(O)=C1C(=O)CC(C(=O)O)CC1=O` (configuration not stated), for which the result was inactive.
For `CSC(=O)c1cccc2nnsc12`, the molecule was called inactive.
For the molecule `O=C(O)c1ccccc1`, the call was inactive.
As for `CC(=O)[C@H]1CC[C@H]2[C@@H]3CCC4=CC(=O)CC[C@]4(C)[C@H]3CC[C@]12C`, the AC50 is 125 µM (active) and the call was inactive.
As for `CCCCOCCOCCOCc1cc2c(cc1CCC)OCO2`, the outcome was inactive.
`CCNc1nc(N)nc(Cl)n1`: the result was inactive.
As to `CCCCOC(=O)C(C)Oc1ccc(Oc2ccc(C(F)(F)F)cn2)cc1` (configuration not stated), the molecule was classed as inactive.
The same measure, in the same setting: with `O=C(O)C1(C(=O)Nc2ccc(Cl)cc2Cl)CC1` the entry was “inactive”; with `C=CCOC(Cn1ccnc1)c1ccc(Cl)cc1Cl` (configuration not stated), “inactive”; with `CCCCC(CC)COC(=O)c1ccccc1C(=O)O` (configuration not stated), “inactive”.
Turning to `S=C(S)NCCNC(=S)S.[Mn+2].[S-]C([S-])=NCCN=C([S-])[S-].[Zn+2]`, the molecule was classed as inactive.
`CC(=O)S[C@@H]1CC2=CC(=O)CC[C@]2(C)[C@H]2CC[C@@]3(C)[C@@H](CC[C@@]34CCC(=O)O4)[C@H]12`: the result was inactive.
As to `COC(=O)c1ccccc1S(=O)(=O)NC(=O)Nc1nc(OC(F)F)cc(OC(F)F)n1`, the molecule was called inactive.
For `CCCCCOC(=O)COc1cc(N2C(=O)C3=C(CCCC3)C2=O)c(F)cc1Cl`, the call was inactive.
As to `N[C@@H](Cc1cc(I)c(Oc2ccc(O)c(I)c2)c(I)c1)C(=O)O`, the outcome was inactive.
In the case of `COCCO`, the outcome was inactive.

The target in a further test is Nuclear receptor subfamily 4 group A member 2 (Homo sapiens) (UniProt P43354). The test can be described thus: ATG_NURR1_TRANS: Attagene TRANS-FACTORIAL HepG2 Assay for human Nuclear Receptor Related Protein 1 (NURR1) (AID 2282985). The settings on record: HepG2 Attagene TRANS reporter, mRNA readout. The gist of the method:
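HepG2 / transient MRTU transfection / 24 h compound exposure / RT-PCR + CE fluorescence of reporter mRNA / gain-of-signal vs DMSO.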
Regarding `COC(=O)c1ccccc1C(=O)O`, the call was inactive.
As to `C#C[C@]1(O)CC[C@H]2[C@@H]3CCC4=CC(=O)CC[C@@H]4[C@H]3CC[C@@]21CC`, the call was inactive.
`CCCCC(CC)CN1C(=O)C2C3C=CC(C3)C2C1=O` (configuration not stated): the outcome was inactive.
As for `CCOC(=O)C(C)Oc1ccc(Oc2cnc3cc(Cl)ccc3n2)cc1` (configuration not stated), the molecule was called inactive.
On to `c1ccc2[nH]c(-c3cscn3)nc2c1`, for which the outcome was inactive.
Consider `CCC(O)=C1C(=O)CC(C(=O)O)CC1=O` (configuration not stated), for which the call was inactive.
With `CSC(=O)c1cccc2nnsc12`, the call was inactive.
As to `CCCCCCC(C)OC(=O)COc1nc(F)c(Cl)c(N)c1Cl` (configuration not stated), the result was inactive.
For the molecule `O=C(O)c1ccccc1`, the molecule was classed as inactive.
On to `CC(=O)[C@H]1CC[C@H]2[C@@H]3CCC4=CC(=O)CC[C@]4(C)[C@H]3CC[C@]12C`, for which the outcome was inactive.
`CC1(C)C(C=C(Cl)Cl)C1C(=O)OCc1cccc(Oc2ccccc2)c1` (configuration not stated): the outcome was inactive.
As for `CCCCOCCOCCOCc1cc2c(cc1CCC)OCO2`, the result was inactive.
Turning to `CCCCOC(=O)C(C)Oc1ccc(Oc2ccc(C(F)(F)F)cn2)cc1` (configuration not stated), the result was inactive.
Turning to `C=CCOC(Cn1ccnc1)c1ccc(Cl)cc1Cl` (configuration not stated), the molecule was classed as inactive.
`CCCOC(=O)NCCCN(C)C`: the outcome was inactive.
`COc1c(Cl)ccc(Cl)c1C(=O)O`: the AC50 is 59.2 µM (active).
For the molecule `S=C(S)NCCNC(=S)S.[Mn+2].[S-]C([S-])=NCCN=C([S-])[S-].[Zn+2]`, the result was inactive.
For `CC(=O)S[C@@H]1CC2=CC(=O)CC[C@]2(C)[C@H]2CC[C@@]3(C)[C@@H](CC[C@@]34CCC(=O)O4)[C@H]12`, the outcome was inactive.
For the molecule `COC(=O)c1ccccc1S(=O)(=O)NC(=O)Nc1nc(OC(F)F)cc(OC(F)F)n1`, the call was inactive.
Take `CCCCCOC(=O)COc1cc(N2C(=O)C3=C(CCCC3)C2=O)c(F)cc1Cl`: the call was inactive.
On to `N[C@@H](Cc1cc(I)c(Oc2ccc(O)c(I)c2)c(I)c1)C(=O)O`, for which the AC50 is 25.8 µM (active) and the result was inactive.
